Results filed as inconclusive are left out. Entries that show only a call come without a potency. Unmarked numbers belong to inactive results. Activity calls are given as the source filed them. Calls follow the shape of the dose curve; as a rule, active = well fitted inhibition curve with a large enough effect; inconclusive = small, poorly fitted or top-dose-only effect; inactive = flat fitted curve, though single readings scatter.

These results are taken from PubChem BioAssay (NCATS).

The nature of test [1]: qHTS for Inhibitors of Plasmodium falciparum (DD2) proliferation (AID 504314).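 Also: parasite DNA measured by SYBR Green fluorescence after red cell lysis.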 In outline: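 SYBR Green growth assay: 72 h compound exposure of infected red cells (2.5% hematocrit, 0.3% parasitemia), then lysis and overnight dye staining, fluorescence 485/535 nm. Values scaled between DMSO and 0.29 uM artemisinin controls.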
A general note: Quantitative high-throughput screening tests each substance at several concentrations.

Test [2] can be described thus: qHTS for Inhibitors of Plasmodium falciparum (7G8) proliferation (AID 504316). Also: series mostly up to about 6.7 µM; nearly all actives have a fitted effect of over 65% in size. An outline of the steps:
(§1)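 Parasite growth measured as SYBR Green DNA fluorescence (ex 485, em 535 nm) after overnight lysis following 72 h culture at 37 °C, 0.3% parasitemia, 2.5% hematocrit. Values normalized against DMSO and 0.29 uM artemisinin controls, with plate-stack correction.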

Test [3] in a line: qHTS for Inhibitors of Plasmodium falciparum (HB3) proliferation (AID 504318). Also: nearly all actives have a fitted effect of over 60% in size. An outline of the steps:
as §1

As for `COC(=O)C1C2CC(C)C(c3ccccc32)N1C(=O)C(F)(F)F` (stereo unspecified), the outcome in test [1] and in test [2] was inactive. For the same compound, the Potency entry in test [3] was “inactive”.

In the case of `CCOC(=O)[C@]12C[C@]3(C)CCN(C(=O)N[C@@H]1c1ccccc1)[C@@H]32`, the result in test [1] and in test [2] was inactive. Also, the Potency result in test [3] was “inactive”.

With `COC(=O)C1=C2CCCO[C@H]2[C@@H]2[C@@H](C)[C@H](OC)c3ccccc3[C@@H]12`, the outcome in test [1] and in test [2] was inactive.

As for `CCOC(=O)[C@]12C[C@@H]3OCCN(C(=O)N[C@@H]1c1ccccc1)[C@@H]32`, the compound was called inactive in test [1] and in test [2]. For the same compound, the Potency result in test [3] was “inactive”.
